According to PubChem BioAssay AID1159580 (chemical genetic matrix, 2015):
The campaign covered roughly 5,500 compounds. About 2,000 (36%) were called active. Another 18% or so got no clear call; they are omitted. Rule as the data show it: active = normalized growth mostly below about 0.91 (no sharp cut-off); inconclusive = no clear call, values can overlap the other calls; inactive = mostly above about 0.92. The list shows a part of the results.

Assay: chemical genetic growth profiling, strain panel (AID 1159580);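 also: tested at 20 µM; growth read once vehicle control cultures reached saturation at 30 °C; 1 = growth at the plate median or of vehicle wells; lower values mean less growth of the strain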
Settings: S. cerevisiae deletion strains, growth OD
[1] = locus YAR019C, strain CDC15, stronger effect = lower value
[2] = locus YBL105C, strain PKC1, stronger effect = lower value
[3] = locus YBR135W, strain CKS1, stronger effect = lower value
[4] = locus YBR136W, strain MEC1, stronger effect = lower value
[5] = locus YBR160W, strain CDC28, stronger effect = lower value
[6] = locus YDL017W, strain CDC7, stronger effect = lower value
[7] = locus YDL028C, strain MPS1, stronger effect = lower value
[8] = locus YDL101C, strain DUN1, stronger effect = lower value
[9] = locus YDL108W, strain KIN28, stronger effect = lower value
[10] = locus YDL132W, strain cdc53, stronger effect = lower value
[11] = locus YDL214C, strain PRR2, stronger effect = lower value
[12] = locus YDR052C, strain DBF4, stronger effect = lower value
[13] = locus YDR054C, strain cdc34, stronger effect = lower value
[14] = locus YDR226W, strain ADK1, stronger effect = lower value
[15] = locus YDR477W, strain SNF1, stronger effect = lower value
[16] = locus YER123W, strain YCK3, stronger effect = lower value
[17] = locus YER133W, strain GLC7, stronger effect = lower value
[18] = locus YFL009W, strain cdc4, stronger effect = lower value
[19] = locus YFL029C, strain CAK1, stronger effect = lower value
[20] = locus YFR003C, strain YPI1, stronger effect = lower value
[21] = locus YFR019W, strain FAB1, stronger effect = lower value
[22] = locus YFR028C, strain CDC14, stronger effect = lower value
[23] = locus YGR040W, strain KSS1, stronger effect = lower value
[24] = locus YGR052W, strain FMP48, stronger effect = lower value
[25] = locus YGR092W, strain DBF2, stronger effect = lower value
[26] = locus YHR030C, strain SLT2, stronger effect = lower value
[27] = locus YHR079C, strain IRE1, stronger effect = lower value
[28] = locus YHR082C, strain KSP1, stronger effect = lower value
[29] = locus YHR205W, strain SCH9, stronger effect = lower value
[30] = locus YIL147C, strain SLN1, stronger effect = lower value
[31] = locus YJL095W, strain BCK1, stronger effect = lower value
[32] = locus YJL128C, strain PBS2, stronger effect = lower value
[33] = locus YJL157C, strain FAR1, stronger effect = lower value
[34] = locus YJR016C, strain ILV3, stronger effect = lower value
[35] = locus YJR066W, strain TOR1 (second series), stronger effect = lower value
[36] = locus YJR066W, strain TOR1, stronger effect = lower value
[37] = locus YKL048C, strain ELM1, stronger effect = lower value
[38] = locus YKL067W, strain YNK1, stronger effect = lower value
[39] = locus YKL101W, strain HSL1, stronger effect = lower value
[40] = locus YKL193C, strain SDS22, stronger effect = lower value
[41] = locus YKL203C, strain TOR2, stronger effect = lower value
[42] = locus YLR113W, strain HOG1, stronger effect = lower value
[43] = locus YLR133W, strain CKI1, stronger effect = lower value
[44] = locus YLR403W, strain SFP1, stronger effect = lower value
[45] = locus YML070W, strain DAK1, stronger effect = lower value
[46] = locus YMR001C, strain CDC5, stronger effect = lower value
[47] = locus YMR205C, strain PFK2 (second series), stronger effect = lower value
[48] = locus YMR277W, strain FCP1, stronger effect = lower value
[49] = locus YNL006W, strain LST8, stronger effect = lower value
[50] = locus YNL020C, strain ARK1, stronger effect = lower value
[51] = locus YNL161W, strain CBK1, stronger effect = lower value
[52] = locus YNL183C, strain NPR1, stronger effect = lower value
[53] = locus YNL207W, strain RIO2, stronger effect = lower value
[54] = locus YNL222W, strain SSU72, stronger effect = lower value
[55] = locus YNL307C, strain MCK1 (second series), stronger effect = lower value
[56] = locus YOL078W, strain AVO1, stronger effect = lower value
[57] = locus YOL136C, strain PFK27, stronger effect = lower value
[58] = locus YOR061W, strain CKA2, stronger effect = lower value
[59] = locus YOR119C, strain RIO1, stronger effect = lower value
[60] = locus YOR231W, strain MKK1, stronger effect = lower value
[61] = locus YOR329C, strain SCD5, stronger effect = lower value
[62] = locus YPL031C, strain PHO85, stronger effect = lower value
[63] = locus YPL153C, strain RAD53, stronger effect = lower value
[64] = locus YPL204W, strain HRR25, stronger effect = lower value
[65] = locus YPL209C, strain IPL1, stronger effect = lower value
[66] = locus YPL256C, strain CLN2, stronger effect = lower value
[67] = locus YPR025C, strain CCL1, stronger effect = lower value
[68] = locus YPR106W, strain ISR1, stronger effect = lower value
[69] = locus YPR111W, strain DBF20, stronger effect = lower value
[70] = strain NNK1, stronger effect = lower value
[71] = strain TSCII, stronger effect = lower value

Measured: normalized growth

Cc1cc(C(=O)NNc2ccc(F)cc2F)no1
inactive: [1] 0.972 | [2] 0.967 | [3] 0.971 | [4] 0.969 | [5] 0.964 | [6] 0.972 | [7] 0.977 | [8] 0.959 | [9] 0.973 | [10] 0.984 | [11] 0.938 | [12] 0.963 | [13] 0.952 | [14] 0.963 | [15] 0.95 | [16] 0.822 | [17] 0.957 | [18] 0.974 | [19] 0.956 | [20] 0.974 | [21] 0.899 | [22] 0.961 | [23] 0.93 | [24] 0.995 | [25] 0.861 | [26] 0.923 | [27] 0.948 | [28] 1.01 | [29] 0.962 | [30] 0.971 | [31] 0.955 | [32] 0.965 | [33] 0.931 | [34] 0.974 | [35] 0.879 | [36] 0.998 | [37] 0.95 | [38] 0.953 | [39] 0.955 | [40] 0.976 | [41] 1.01 | [42] 0.932 | [43] 0.93 | [44] 0.934 | [45] 0.912 | [46] 0.969 | [47] 0.972 | [48] 0.975 | [49] 0.988 | [50] 0.953 | [51] 0.963 | [52] 0.979 | [53] 0.962 | [54] 0.959 | [55] 0.908 | [56] 0.967 | [57] 0.937 | [58] 0.822 | [59] 1.01 | [60] 0.921 | [61] 0.967 | [62] 0.939 | [63] 0.923 | [64] 0.925 | [65] 0.96 | [66] 0.934 | [67] 0.968 | [68] 0.962 | [69] 0.963 | [70] 0.979 | [71] 0.964

Cc1cc(Cl)ccc1NNC(=O)c1ccno1
inactive: [1] 0.974 | [2] 0.958 | [3] 0.981 | [4] 0.968 | [5] 0.966 | [6] 0.97 | [7] 0.979 | [8] 0.967 | [9] 0.97 | [10] 0.987 | [11] 0.933 | [12] 0.968 | [13] 0.961 | [14] 0.976 | [15] 0.944 | [16] 0.884 | [17] 0.938 | [18] 0.974 | [19] 0.96 | [20] 0.967 | [21] 0.925 | [22] 0.979 | [23] 0.917 | [24] 0.996 | [25] 0.912 | [26] 0.954 | [27] 1 | [28] 1 | [29] 0.902 | [30] 0.971 | [31] 0.931 | [32] 0.927 | [33] 0.919 | [34] 0.987 | [35] 0.87 | [36] 1.01 | [37] 0.912 | [38] 0.939 | [39] 0.903 | [40] 0.971 | [41] 0.978 | [42] 0.871 | [43] 0.908 | [44] 0.903 | [45] 0.903 | [46] 0.962 | [47] 0.938 | [48] 0.978 | [49] 0.975 | [50] 0.912 | [51] 0.972 | [52] 0.953 | [53] 0.966 | [54] 0.978 | [55] 0.907 | [56] 0.977 | [57] 0.889 | [58] 0.946 | [59] 0.977 | [60] 0.899 | [61] 0.963 | [62] 0.942 | [63] 0.916 | [64] 0.904 | [65] 0.958 | [66] 0.958 | [67] 0.975 | [68] 0.945 | [69] 0.957 | [70] 0.955 | [71] 0.972
